The source of these data is PubChem BioAssay AID2284155 (EPA ToxCast).

Activity calls are given as the source filed them. How the source made its calls: active means hit-call score of the fitted dose curve at least 0.9, where 1 is the maximum; inactive means score below 0.9.

In general, AC50 refers to the concentration at which the activity in the assay is half-maximal.

The target in the test is human Muscarinic Acetylcholine Receptor M4 Antagonism, conducted at France lab site, CHRM4 (gene 1132) (UniProt P08173). In words: ERF_FR_GPCR_hCHRM4: Eurofins (ERF) G Protein-Coupled Receptor (GPCR) Radioligand Binding LeadHunter Assay for human Muscarinic Acetylcholine Receptor M4 Antagonism, conducted at France lab site. Here is the method: ERF_FR_GPCR_hCHRM4 is a biochemical, single-readout assay that uses extracted gene-proteins in a cell-free assay. Measurements were taken 1 hour after chemical dosing in a 96-well plate. See M4 Human Acetylcholine (Muscarinic) GPCR Binding (Antagonist Radioligand) Assay, Cerep.ERF_FR_GPCR_hCHRM4 is an assay component calculated from the ERF_FR_GPCR_hCHRM4 assay. It is designed to measure radioligand binding using a type of binding reporter as detected by scintillation counting with radiometry technology.Data from the assay component ERF_FR_GPCR_hCHRM4 was analyzed at the assay endpoint, ERF_FR_GPCR_hCHRM4, in the positive analysis fitting direction relative to DMSO as the negative control and baseline of activity. Using a type of binding reporter, loss-of-signal activity can be used to understand changes in binding as they relate to gene CHRM4. To generalize the intended target to other relatable targets, this assay endpoint is annotated to the gpcr intended target family, where the subfamily is acetylcholine (Muscarinic).
Sequence of human Muscarinic Acetylcholine Receptor M4 Antagonism, conducted at France lab site, CHRM4 (gene 1132) (P08173 whole entry, looked up): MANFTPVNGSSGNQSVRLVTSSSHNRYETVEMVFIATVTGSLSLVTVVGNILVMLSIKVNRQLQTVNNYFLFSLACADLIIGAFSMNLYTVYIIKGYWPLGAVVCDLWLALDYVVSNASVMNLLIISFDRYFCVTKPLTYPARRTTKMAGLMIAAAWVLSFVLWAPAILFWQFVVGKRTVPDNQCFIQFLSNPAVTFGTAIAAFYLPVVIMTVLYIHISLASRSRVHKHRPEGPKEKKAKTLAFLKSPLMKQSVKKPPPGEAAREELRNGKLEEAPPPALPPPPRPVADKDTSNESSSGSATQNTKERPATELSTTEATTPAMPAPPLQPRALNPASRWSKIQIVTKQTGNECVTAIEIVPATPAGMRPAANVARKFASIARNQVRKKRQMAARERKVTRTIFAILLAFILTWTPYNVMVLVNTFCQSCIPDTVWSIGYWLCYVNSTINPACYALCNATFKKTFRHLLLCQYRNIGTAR
Human cells are incubated for 60 minutes at room temprature with [3H]4-DAMP ligand (0.2 nM) and 4-Damp methiodide as control inhibitor.Test Sample Requirements: Minimum for 1) Screen: 60 ul of 10 mM stock -OR- 1 mg (pre-weighed) for 10 uM final testing. 2) Dose Response: 90 ul of 10 mM stock -OR- 1 mg (pre-weighed) for a top concentration at 10 uM.
`O=C(/C=C/c1ccc(O)cc1)CC(=O)/C=C/c1ccc(O)cc1`: the AC50 was 9.09 µM (active).
